Source: PubChem BioAssay
G9a inh = G9a (human) methyltransferase inhibition. G9a H3K9 monomethylation, AlphaScreen, 2 h. Potency, µM (titrated, usually from 102 µM), without a hit: at the top dose activity, negative = inhibition, usual class: inhibitors. actives 8.8% (n = 350,000). AID 504332; further: potency means the concentration at half of the fitted maximal effect; on the % scale 0 is the no-effect control and ±100 the full control effect; nearly all actives have a fitted effect of over 75% in size
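Using a bead-based AlphaScreen, monomethylated H3K9 product from 2 h room-temperature reactions (G9a 20 nM, peptide 500 nM, SAM 20 uM) was detected with 0.5 ug/mL rabbit anti-H3K9me1 antibody.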
BAZ2B inh = blocks human BAZ2B; AlphaScreen BAZ2B-H3K14Ac peptide displacement; Potency, µM (series often up to 114 µM), inactives show at the highest dose activity change, negative = inhibition, most hits filed as inhibitors; actives 4.4% (n = 360,000); AID 504333; further: potency means the concentration at half of the fitted maximal effect; on the % scale 0 is the no-effect control and ±100 the full control effect; nearly all actives have a fitted effect of over 60% in size
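Complex of BAZ2B and biotin-H3K14Ac (50 nM apiece) forms over 30 min at RT, then faces library compounds up to 110 uM for another 30 min; AlphaScreen beads added, 20 min dark incubation, luminescence read.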
CtBP-E1A blk = inhibitors of CtBP/E1A interaction. AlphaScreen GST-E1A/His-CtBP binding, 1536-well; stronger effect = lower value. actives 0.49% (n = 340,000). AID 651724. activity change, % (test concentration not listed); in the data active means activity change below about -65%; inconclusive means mostly about -30% to -63%; further: on the % scale 0 is the no-effect control and ±100 the full control effect
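Steps: dispense buffer (Tris pH 8.0, NaCl 300 mM, TCEP 1 mM, BSA, Tween 20); add 5X protein mix (GST-E1A, His-CtBP, 125 nM each); pin 23 nL compound; 2 h at 37 °C, dark; add 5X beads (50 ug/mL); 1 h; read.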
HP1b binding inh = blocks HP1-beta chromodomain binding to methylated histone tails | P83916 | AlphaScreen HP1-beta / biotin-H3K9me3 peptide binding | Potency, µM (titrated, usually from 114 µM), without a hit: at the top dose activity change, negative = inhibition, usual class: inhibitors | actives 0.56% (n = 390,000); further: potency means the concentration at half of the fitted maximal effect; nearly all actives have a fitted effect of over 70% in size
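HP1-beta protein (50 nM final) preincubated 30 min at room temperature with biotinylated H3(1-18)K9me3 peptide (50 nM) in PBS pH 7.4, 0.01% Tween-20, then compound added for 30 min. AlphaScreen streptavidin donor/nickel chelate acceptor beads (10 ug/mL final), 30 min dark, luminescence read.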
Six1-Eya2 inh = Six1/Eya2 interaction inhibition; Q15475+O00167; AlphaScreen GST-Six1/His-Eya2 binding, biochemical; stronger effect = lower value; activity change, % (concentration not given with the values); actives 0.56% (n = 360,000); AID 651725; in the data active means activity change below about -65%; inconclusive means mostly about -30% to -63%; further: on the % scale 0 is the no-effect control and ±100 the full control effect
Target sequence (O00167 whole entry, looked up): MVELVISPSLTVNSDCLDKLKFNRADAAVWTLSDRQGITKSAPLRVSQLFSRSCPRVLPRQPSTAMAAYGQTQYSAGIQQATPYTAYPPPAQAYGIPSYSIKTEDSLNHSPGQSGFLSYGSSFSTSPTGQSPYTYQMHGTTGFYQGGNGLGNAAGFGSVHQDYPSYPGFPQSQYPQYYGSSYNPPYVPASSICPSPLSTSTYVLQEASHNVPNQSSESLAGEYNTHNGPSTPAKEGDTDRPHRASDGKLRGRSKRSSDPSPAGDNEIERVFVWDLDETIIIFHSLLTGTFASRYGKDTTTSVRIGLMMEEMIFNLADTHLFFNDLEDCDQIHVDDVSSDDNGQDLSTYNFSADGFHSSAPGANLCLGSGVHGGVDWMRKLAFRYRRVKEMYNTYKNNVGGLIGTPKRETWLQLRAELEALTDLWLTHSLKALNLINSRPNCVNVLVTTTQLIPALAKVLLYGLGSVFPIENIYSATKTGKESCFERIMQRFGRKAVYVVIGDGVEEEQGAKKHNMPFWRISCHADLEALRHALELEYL
Target sequence (Q15475 whole entry, looked up): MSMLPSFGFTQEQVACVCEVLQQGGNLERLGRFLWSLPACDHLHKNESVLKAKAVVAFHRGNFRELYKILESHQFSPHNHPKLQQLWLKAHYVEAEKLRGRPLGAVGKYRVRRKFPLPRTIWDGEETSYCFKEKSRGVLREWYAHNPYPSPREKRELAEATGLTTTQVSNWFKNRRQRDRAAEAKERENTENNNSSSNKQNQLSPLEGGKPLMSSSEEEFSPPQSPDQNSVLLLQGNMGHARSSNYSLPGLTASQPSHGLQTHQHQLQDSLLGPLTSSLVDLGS
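Homogeneous AlphaScreen proximity assay pairing GST-Six1 with His-tagged Eya2 (added as 5X mix: 250 nM and 500 nM) in 50 mM Tris pH 8.0, 300 mM NaCl, 1 mM TCEP. Glutathione donor and nickel acceptor beads; 1 h, 37 °C, dark.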
JMJD2A Tudor inh = JMJD2A Tudor domain (human) inhibition; O75164; AlphaScreen JMJD2A-Tudor / H3K4me3 peptide binding; Potency, µM (highest dose often 114 µM), for inactives: top-dose activity change, negative = inhibition, hits mostly inhibitors; actives 4.4% (n = 390,000); further: potency means the concentration at half of the fitted maximal effect; on the % scale 0 is the no-effect control and ±100 the full control effect; nearly all actives have a fitted effect of over 50% in size
The depositor's hits bear a star; u = inconclusive; x = no result shown; [ ] = dose if it differs, or a comment. Shown are actives, neighbours in structure and some others; about 10% of the full set was active somewhere. Unless noted, the call rests on the fitted dose curve; in most records, active means well fitted inhibition curve with a large enough effect; inconclusive means small, poorly fitted or top-dose-only effect; inactive means no such curve, though single readings can be large or run the other way.

SMILES	G9a inh	BAZ2B inh	CtBP-E1A blk	HP1b binding inh	Six1-Eya2 inh	JMJD2A Tudor inh
CCOC(=O)C1(CCOC)CCN(Cc2ccncc2)CC1	50µM*	-3%	4	29%	-1	-13%
Cc1ccc(Cl)c(NC(=O)Nc2csc3c2CCCC3)c1	7%[59 µM]	-1%	x	24%	x	-7%
N#C/C(C(N)=O)=c1/ccc2c(c1)N1C3=C(CCCC3)CC3CCCCC31N=2 (centres undefined)	4µM*	3.5µM*	-11	10µM*	-22	6.3µM*
O=C(O)c1cc(S(=O)(=O)Nc2cccc3ccccc23)c(Cl)cc1Cl	56µM*	-38%	-9	-12%	3	79µM*
COc1ccccc1CNc1ccc(-c2nc(-c3ccccn3)no2)cc1[N+](=O)[O-]	2%[59 µM]	13%	x	51%	x	-17%
CCOc1ccc(/C(O)=C2/C(=O)C(=O)N(CCOCCO)C2c2cccnc2)cc1 (centres undefined)	x	-7%	-1	12%	2	79µM*
CCCCC(=O)Nc1ccc(OCc2cc(=O)n3c(C)csc3n2)cc1	8%[59 µM]	4%	x	54%	x	-11%
COc1ccc(N=C2C(=S)N(c3ccc(OC)cc3)C(=NS(=O)(=O)c3ccccc3)N2c2ccccc2)cc1	x	x	17	10µM*	-20	u
CCCc1[nH]n(-c2ccc([N+](=O)[O-])cc2)c(=O)c1C(C)=NCc1ccncc1	35µM*	-29%	-10	-8%	-5	u
CCNC(=S)NNC(=O)CSc1nc2ccccc2[nH]1	45µM*	-27%	7	8%	-4	-21%
CC(=O)Nc1ccc(NS(=O)(=O)c2ccccc2)c2ccccc12	9%	5%	0	66%	-4	-7%
CN1C(=O)c2oc3ccccc3c(=O)c2C1c1ccncc1 (centres undefined)	8.9µM*	-23%	-2	10%	1	56µM*
CN(C)c1ccc(/C=N/NC(=O)Cn2nnc3ccccc32)cc1	14µM*	-27%	-4	-1%	-14	-12%
O=C(N/N=C(\c1ccccc1)c1cccnc1)c1cc(O)ccc1O	10µM*	-34%	x	x	x	x
Cc1ccc(S(=O)(=O)CCC(=O)Nc2ccc(OC(F)(F)F)cc2)cc1	5%[59 µM]	11%[57.1 µM]	x	31%	x	0%
O=C(COC(=O)c1cc2c(s1)CCC2)Nc1ccc(F)cc1	u	50µM*	6	40µM*	0	14µM*
Cc1ccc(-c2nn(-c3ccc(F)cc3)cc2C(=O)N(C)CC(=O)Nc2ccc(N3CCOCC3)cc2)cc1	40µM*	-5%	1	10%	-11	-6%
C=CCN1C(=O)c2ccc(C(=O)N(C)Cc3ccc(C)o3)cc2C1=O	-11%[2.33 µM]	-26%	5	26%	0	-12%
Cc1ccc(O)c(Sc2cc(C)ccc2O)c1	u	u	-16	11%	-8	-29%
NS(=O)(=O)c1cccc(NC(=O)c2cccc(S(=O)(=O)N3CCCCCC3)c2)c1	x	x	7	26%	-3	-3%
CC1=C(C(=O)Nc2ccc(C)cc2Cl)C2(CCCCC2)OC1=O	-33%[59 µM]	-2%	x	21%	x	1%
Cc1ccc(C(=O)NCC(c2cccs2)S(=O)(=O)c2cccs2)cc1 (centres undefined)	0%[59 µM]	3%	x	32%	x	-7%
COc1ccccc1CNc1ncnc2c1cnn2-c1ccc(C)cc1	8%[59 µM]	8%	x	8%	x	-10%
CCNc1ccc2noc3c2c1C(=O)c1ccccc1-3	u	32µM*	-72*	u	-74*	u
CCN(CC(=O)Nc1c(F)cccc1F)C(=O)/C=C/c1ccc2ccccc2n1	7.1µM*	8.9µM*	-1	-89%	-26	3.5µM*
SMILES	G9a inh	BAZ2B inh	CtBP-E1A blk	HP1b binding inh	Six1-Eya2 inh	JMJD2A Tudor inh
CN(C)CCCNCCCNC(=O)c1ccncc1	u	-6%	10	33%	3	-22%
O=c1[nH]n(-c2ccccc2)c(=O)c2ccccc12	3%	12%	1	4%	8	-19%
c1ccc(-c2nnc(SCc3nnc(-c4cccs4)o3)o2)cc1	u	50µM*	4	26%	-6	-12%
Oc1c(C(c2ccccc2)N2CCOCC2)ccc2ccccc12 (centres undefined)	x	x	-5	14µM*	-13	10µM*
COC(=O)c1cccc(NC(=O)c2nn(C)c(=O)c3ccccc23)c1	-65%	-3%	-85*	25%	-83*	-18%
COc1cccc(CNC(=O)C(Cc2ccccc2)NS(=O)(=O)c2ccc3c(c2)CCN3C(C)=O)c1 (centres undefined)	-24%[59 µM]	x	x	36%	x	0%
CCCn1c(C(C)NS(=O)(=O)c2ccccc2)n[nH]c1=S (centres undefined)	20µM*	-12%	x	41%	7	u
O=C(C[n+]1cc(-c2ccccc2)n2c1CCCCC2)c1ccc(Cl)cc1	-9%[59 µM]	-3%	3	44%	0	3%
CC(=O)C1=C(O)C(=O)N(c2nccs2)C1c1ccc(Br)cc1 (centres undefined)	u	-7%	-10	10%	-9	-9%
COc1cccc(C(=O)NCCS(=O)(=O)NCc2ccc3c(c2)OCO3)c1	40µM*	0%	5	-5%	-1	-23%
COc1cccc(C(Nc2ccccn2)c2oc(CO)cc(=O)c2O)c1 (centres undefined)	1.3µM*	79µM*	x	u	-2	45µM*
Cc1ccc(C)c(N(C)C(=O)c2cc3c(s2)-c2ccccc2OC3)c1	88%[59 µM]	39%	x	108%	x	56%
COc1ccc(C(=O)NNC(=S)NC(=O)c2ccco2)cc1	u	7%[57.1 µM]	-8	36%	-7	-2%[57.1 µM]
Cc1ccccc1Nc1nc(=O)c2cc([N+](=O)[O-])ccc2s1	35µM*	21%	-9	8%	-4	-8%
Oc1ccc(-c2csc(Nc3ccccn3)n2)cc1	71µM*	u	-3	3%	-6	-27%
CCCCCCCOc1ccc(C2(C)NC(=O)NC2=O)cc1 (centres undefined)	8%	5%	7	35%	0	-13%
CN(CC(=O)Nc1ccc(N2CCOCC2)cc1)C(=O)CCNC(=O)c1ccccc1Cl	45µM*	-1%	-24	10%	9	-3%
O=C(O)c1cccc(Nc2ccncc2[N+](=O)[O-])c1	3%	-18%	5	29%	-10	20µM*
CCOc1ccc(C(=S)NC2CCCCC2)cc1OC	13µM*	-5%	-8	u	2	u
O=C(CSc1ccc(-c2cccs2)nn1)N1CCCCCC1	-11%[59 µM]	1%	0	41%	-7	-1%
